PrP UTR inh: suppresses PrP 5' UTR mRNA reporter expression. cell-based PrP 5' UTR mRNA reporter, plate reader. inhibition, % (concentration not given with the values). 340,000 tested, 0.35% active; in the data active means inhibition above about 52%
Y pestis TopoI: Y. pestis Topo-I inhibition via cleavage products; 360,000 tested, 0.064% active; Y. pestis Topo-I cleavage product accumulation, plate reader; AID 504884; activity, % at 10 µM; in the data active means activity above about 50%, passing the limit was not always enough; inconclusive means no clear call, values can overlap the other calls
GDH-TPI counter: inhibits GDH-TPI coupling enzymes, artifact for Mtb FBA screen; GDH-TPI coupled enzyme counterscreen, NADH absorbance; inhibition, % at 4.8 µM; 360,000 tested, 1.2% active; in the data active means inhibition above about 30%
FBA Mtb inh: Mtb fructose-bisphosphate aldolase inhibition. P9WQA3. purified M. tuberculosis FBA, fluorescence read-out. inhibition, % at 1 µM. 360,000 tested, 2.3% active. AID 588726; in the data active means inhibition above about 27%
Target sequence (P9WQA3 whole entry, looked up): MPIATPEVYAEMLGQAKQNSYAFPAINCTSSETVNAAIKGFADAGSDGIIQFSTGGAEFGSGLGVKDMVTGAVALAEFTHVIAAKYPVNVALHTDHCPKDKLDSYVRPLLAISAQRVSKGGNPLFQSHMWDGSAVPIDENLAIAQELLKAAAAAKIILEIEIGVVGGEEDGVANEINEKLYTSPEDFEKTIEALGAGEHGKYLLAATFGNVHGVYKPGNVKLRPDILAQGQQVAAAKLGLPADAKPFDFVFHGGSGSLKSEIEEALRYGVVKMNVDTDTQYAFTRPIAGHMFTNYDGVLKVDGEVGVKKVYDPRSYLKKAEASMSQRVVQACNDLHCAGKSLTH
Mtb hypoxia rep: reduces hypoxia-regulated biosensor signal in M. tuberculosis. M. tuberculosis hypoxia-regulated fluorescent reporter, fluorescence. fluorescence inhibition, % (no concentration beside the values). 300,000 tested, 0.1% active. AID 1159583; in the data active means fluorescence inhibition mostly above about 23%, no sharp cut-off; inactive means mostly below about 17%
PrPC surface inh: reduces human prion protein on the cell surface; AID 720596; cell surface PrPC, TR-FRET read-out; 370,000 tested, 0.43% active; inhibition, % at 13.8 µM; in the data active means inhibition above about 24%
Numbers stand for hits; – = inactive; ? = inconclusive; · = no result given; + = active, no number; ! = a repeat was not active. Most compounds without a hit are left out; they make up all but 3.8% or so of the library.

SMILES | PrP UTR inh | Y pestis TopoI | GDH-TPI counter | FBA Mtb inh | Mtb hypoxia rep | PrPC surface inh
CC1(C)CC(=O)c2cc(OCC(=O)NCCCN3CCN(c4ccc(F)cc4)CC3)ccc2O1 | · | – | – | – | – | –
COc1cc(C=NNC(=O)CN(CCc2ccccc2)S(=O)(=O)c2ccc(NC(C)=O)cc2)cc(OC)c1OC | · | · | · | · | – | ·
CCc1ccc(/C=C/C(=O)C2C(=O)c3ccccc3C2=O)cc1 | – | – | 39.2 | – | – | –
CC(=O)Nc1cccc(C(C)=NN2C(C)CCCC2C)c1 (stereo not drawn) | · | · | · | · | – | ·
COc1ccc(OC)c(C2C(C(C)=O)=C(O)C(=O)N2c2ccc(F)cc2)c1 (stereo not drawn) | – | – | 36.6 | – | – | –
Fc1ccc(-[n+]2nc(Nc3ccccc3)sc2-c2c3ccccc3cc3ccccc23)cc1 | – | – | – | – | · | –
COc1c(OC2OC(CO)C(O)C(O)C2O)cc2c(c1OC)-c1ccc(SC)c(=O)cc1C(NC(C)=O)CC2 (stereo not drawn) | · | · | · | · | – | ·
CSc1nc(-c2ccc(Cl)cc2)nc(N)c1C#N | · | – | – | – | – | –
COc1ccc(C(=O)NCC(=O)NN=Cc2cccc(OC(=O)c3ccco3)c2)cc1OC | · | · | · | · | – | ·
CC(C)n1c(O)c(N=NC(=O)CNC(=O)CCc2ccccc2)c2ccccc21 | – | – | 31 | – | – | –
CCc1cc(=O)oc2c3c(cc(OCC(=O)NCCCCCC(=O)O)c12)OC(C)(C)CC3 | – | – | – | + | – | –
Cc1c(/C=C(\C#N)C(=O)NCc2ccccc2)cc(C#N)n1C | – | – | 34.9 | – | – | –
COc1cc(C(=O)N/C(=C\c2cn(C)c3ccccc23)C(=O)NCCN2CCOCC2)cc(OC)c1OC | – | – | 41 | – | – | –
Cc1ccc(S(=O)(=O)N2CCCCC2C(=O)NCc2ccco2)cc1 (stereo not drawn) | – | – | – | – | · | –
O=C(CSc1nnc(SCc2ccc(Cl)cc2)s1)NN=Cc1c[nH]c2ccccc12 | · | · | · | · | – | ·
Cc1ccc(S(=O)(=O)Oc2ccccc2/C=N/Nc2ccc(C(=O)O)cc2)cc1 | – | – | 50.6 | – | · | –
COCCCNC(=S)Nc1cc2oc3ccccc3c2cc1OC | – | – | – | – | – | –
NC(=O)NN=Cc1cn(-c2ccccc2)nc1-c1cccnc1 | · | · | · | · | – | ·
CC(=O)N1CCc2c(sc(NC(=O)c3ccc([N+](=O)[O-])o3)c2C#N)C1 | – | – | – | – | 40 | –
N#C/C(=C/c1cn(-c2ccccc2)nc1-c1cccc(S(=O)(=O)N2CCOCC2)c1)C(=O)NCc1ccco1 | – | – | – | – | · | –
COC(=O)Cn1cc(/C=N/NC(=O)c2ccc(C#N)cc2F)c2ccccc21 | – | – | 38 | – | · | –
Cn1c2ccccc2c(=O)c2cc(NCCCN3CCOCC3)ccc21 | – | – | – | + | – | –
CS(=O)(=O)Nc1ccc(-c2cccc3nccn23)cc1 | · | – | – | 161.6 | · | –
COc1ccc(N2CCN(c3oc(-c4ccccc4OC)nc3C#N)CC2)cc1 | – | – | – | – | – | ·
Cc1nc(/C=C\C(=O)O)c2cc(C)oc2n1 | – | – | – | + | · | –
SMILES | PrP UTR inh | Y pestis TopoI | GDH-TPI counter | FBA Mtb inh | Mtb hypoxia rep | PrPC surface inh
Cc1cc(NC(=O)COC(=O)c2ccccc2NCCO)no1 | – | – | – | 127 | – | –
COc1ccc(C2NC(=O)c3ccccc3N2)cc1OC (stereo not drawn) | – | – | – | – | · | –
Cc1ccnc2c1ccc1ccccc12 | – | – | – | – | – | –
COCCCNC(=S)N(CCCO)Cc1cc2cc3c(cc2[nH]c1=O)OCO3 | – | – | 32 | – | – | –
CCN(CC)S(=O)(=O)c1cccc(-c2cn3cc(C)ccc3n2)c1 | – | – | – | – | – | –
COc1ccccc1C(=O)NC(=O)COC(=O)c1cnccn1 | · | – | – | – | · | –
Cc1ccc(C=NNC(=O)CSc2nnc(-c3ccc(Cl)cc3)n2-c2ccccc2)o1 | · | · | · | · | – | ·
O=C(Nc1ccc2nc(-c3cccs3)[nH]c2c1)c1cccs1 | – | – | 54 | – | · | –
COc1ccc(-c2c(-c3ccc4c(c3)OCO4)c3ccccc3n2C)cc1 | – | – | – | – | · | –
Cc1ccc(S(=O)(=O)N2C(c3cccc(C)c3)CC=C(C(=O)O)C2c2ccc(F)cc2)cc1 (stereo not drawn) | · | · | · | · | – | ·
COCCNC(=O)/C(C#N)=C/C=C/c1ccccc1[N+](=O)[O-] | – | – | 48 | – | – | –
CN(C)C1=NC(=O)/C(=C\c2ccccc2)S1 | – | – | 31.1 | – | – | –
CC(=O)Oc1ccc2c3c(c(=O)oc2c1)CCCC3 | – | – | – | 195 | – | –
COc1c(CC=C(C)C)c(O)cc2oc(=O)c3c4ccc(O)cc4oc3c12 | · | – | – | 142 | · | ·
O=C(C1COc2ccccc2O1)N1CCN(Cc2ccccc2)CC1 (stereo not drawn) | – | – | – | – | – | –
COc1ccc(/C=C2\Oc3cc(OCC(=O)N4CCC[C@H]4C(=O)O)ccc3C2=O)c(OC)c1OC | – | – | 38.2 | – | · | –
COC(=O)c1c(N)sc(C(C)=O)c1C | – | – | 43.8 | – | – | –
COC(=O)/C=C1/S/C(=N/N=C/c2ccco2)NC1=O | · | – | – | – | · | –
O=C(Nc1ccc2nc(-c3cccs3)[nH]c2c1)c1ccco1 | – | – | 36 | – | – | –
CSc1nsc(SCC(=O)Nc2ccccc2)n1 | – | – | – | – | – | –
c1ccc2c(c1)nc(Nc1ccc(N3CCCCC3)cc1)c1nncn12 | – | – | 43.9 | – | · | –
COc1cc2c(cc1OC)-c1nc3ccccc3c(=O)n1C(C)(C)C2 | – | – | 39 | – | – | –
O=C(c1cccc([N+](=O)[O-])c1)N1CCOCC1 | – | – | – | – | – | –
Clc1ccc(-c2cn3cccnc3n2)cc1 | – | – | – | + | · | –
COc1ccc2c(c1)c(=O)oc1cc(OCC(=O)N3CCCC(C)C3)ccc12 (stereo not drawn) | – | – | – | 116 | · | –
CCN1C(=O)C2C(c3ccc(-c4ccc(OC)cc4)cc3)N3CCC[C@@]3(C(=O)OC)C2C1=O (stereo partly drawn) | · | · | · | · | – | ·
COc1cc(C=NNc2nn3cnnc3c3ccccc23)ccc1O | · | · | · | · | – | ·
CC1CCN(c2oc(-c3ccccc3Cl)nc2C#N)CC1 | – | – | – | – | · | –
CCCCCn1c(=NC(C)=O)c(C#N)cc2c(=O)n3ccccc3nc21 | – | – | – | 133.1 | – | –

Screens (PubChem BioAssay)
